High-throughput results deposited in PubChem by National Center for Advancing Translational Sciences (NCATS).
Most compounds without a hit are left out; they make up all but 1.1% or so of the library.
Giardia FBPA inh – qHTS Assay for Inhibitors of Fructose-1,6-bisphosphate Aldolase from Giardia Lamblia; A8B2U2; purified Giardia FBPA; Potency, µM (series often up to 59.6 µM), actives largely listed as inhibitors; actives 0.71% (n = 290,000); also: nearly all actives have a fitted effect of over 55% in size
Target sequence (A8B2U2 whole entry, looked up): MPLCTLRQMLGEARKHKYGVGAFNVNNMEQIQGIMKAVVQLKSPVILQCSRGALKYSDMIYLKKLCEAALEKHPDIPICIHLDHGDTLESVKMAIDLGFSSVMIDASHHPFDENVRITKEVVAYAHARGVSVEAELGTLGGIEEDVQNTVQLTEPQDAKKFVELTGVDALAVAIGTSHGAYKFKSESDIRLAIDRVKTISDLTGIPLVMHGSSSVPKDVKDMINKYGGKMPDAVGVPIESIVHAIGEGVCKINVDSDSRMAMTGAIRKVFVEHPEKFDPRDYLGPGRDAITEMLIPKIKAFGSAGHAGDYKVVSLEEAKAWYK
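40 nM FBPA preincubated 10 min at RT with compound (up to 57.5 uM final), then substrate plus GAPDH/TPI/NAD/arsenate coupling and diaphorase/resazurin added. Fluorescence read after 20 min at RT, 525/598 nm.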
SARS PLpro yeast – qHTS of Yeast-based Assay for SARS-CoV PLP | S. cerevisiae expressing SARS-CoV PLpro, growth rescue | Potency, µM (titrated, usually from 32.9 µM), usual class: activators | actives 0.19% (n = 330,000) | AID 485353, 2010; calls by dose curve; also: nearly all actives have a fitted effect of over 55% in size
LmPK inhibitor – qHTS Assay for Inhibitors of Leishmania Mexicana Pyruvate Kinase (LmPK); purified LmPK, Kinase-Glo ATP luminescence, 1 h; Potency, µM (doses to about 57.5 µM), hits mostly inhibitors; actives 0.37% (n = 290,000)
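qHTS format; LmPK 0.1 nM; substrates PEP 0.5 mM and ADP 0.1 mM. One-hour room-temperature incubation, then coupled luciferase luminescence; 0.5 nM enzyme wells mark activation.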
Tb PYK inh – qHTS of Trypanosoma Brucei Inhibitors. AID 624173, 2012. TbPYK enzyme, Kinase-Glo Plus ATP luminescence, 45 min. actives 0.12% (n = 410,000). pyruvate kinase (Trypanosoma brucei), Q57TT1. Potency, µM (top dose mostly 76.8 µM), actives largely listed as inhibitors; also: nearly all actives have a fitted effect of over 50% in size
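Screened from lowest to highest concentration, compounds were pinned into TbPYK/substrate mixtures, and ADP (130 uM final) was added. Plates sat at room temperature for 45 min prior to Kinase-Glo Plus detection by luminescence.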
RE007 growth inh – qHTS Assay for Inhibitors of the HIV-1 protein Vpr. S. pombe RE007 Vpr strain, BacTiter-Glo ATP luminescence, 24 h. Potency, µM (top dose mostly 92.2 µM), most hits filed as inhibitors. actives 0.21% (n = 360,000); active = well fitted falling curve with a large enough effect; inconclusive = small, poorly fitted or top-dose-only effect; inactive = no such curve, though single readings can be large or run the other way; also: nearly all actives have a fitted effect of over 50% in size
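Fission yeast strain RE007, carrying one chromosomally integrated HIV-1 vpr copy, was seeded at OD 0.01 in PMG+AL medium with 23 nL pinned compound. After 24 h at 30 °C and 99% humidity, viability was read by BacTiter-Glo luminescence.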
Of the large screens only hits and unclear results are named; the others gave an inactive call. Unless noted, calls follow the shape of the dose curve; as a rule, active = well fitted curve in the direction sought with a large enough effect; inconclusive = small, poorly fitted or top-dose-only effect, or another doubt; inactive = no such curve, though single readings can be large; an effect the other way counts as inactive or inconclusive.

Cc1cc(-c2n[nH]c(=S)n2/N=C/c2ccc(Cl)c([N+](=O)[O-])c2)n[nH]1	Tb PYK inh inconclusive
C/C(=N\NC(=O)c1ccoc1C)c1ccccc1	LmPK inhibitor 14.1µM
O=C(NN=C1CCCC1)c1n[nH]c2c1CCCC2	LmPK inhibitor 28.2µM
Cc1ccsc1/C=N/NC(=O)c1ccc2c(c1)OCCO2	LmPK inhibitor 22.4µM
O=C(Nc1nc(-c2ccc(Cl)cc2)cs1)C1CCCO1 (stereo unspecified)	RE007 growth inh 22.4µM
Cc1cc(-c2n[nH]c(=S)n2/N=C/c2cc([N+](=O)[O-])ccc2Cl)n[nH]1	Tb PYK inh 3.98µM
CC(/C=N/n1c(-c2cc(C)[nH]n2)n[nH]c1=S)=C\c1ccccc1	Tb PYK inh 5.01µM
CCn1cc(C(=O)O)c(=O)c2cnc(N3CCN(C(=S)NC(=O)c4ccc(Cl)cc4)CC3)nc21	LmPK inhibitor 14.1µM
CCOC(=O)C1CCN(c2ccc(Cl)nn2)CC1	none
COc1ccccc1CNc1cc(-c2c(C)noc2C)ncn1	none (no result: SARS PLpro yeast, LmPK inhibitor, Tb PYK inh, RE007 growth inh)
Cc1cc(C=c2sc3nc4ccccc4n3c2=O)c(C)n1-c1ccccc1	none (no result: Giardia FBPA inh, SARS PLpro yeast, LmPK inhibitor, RE007 growth inh)
Cc1ccc(-c2nc(SCC(=O)NCc3ccco3)c3c(=O)n(C)c(=O)n(C)c3n2)cc1	none (no result: Giardia FBPA inh, SARS PLpro yeast, LmPK inhibitor, RE007 growth inh)
Cc1cc(NC(=O)c2ccccc2Cl)ccc1NC(=O)c1ccccc1	none (no result: Giardia FBPA inh, SARS PLpro yeast, LmPK inhibitor, RE007 growth inh)
CC(C)(C)C1=CC(=Nc2ccccc2N)C=C(C(C)(C)C)C1=O	none
O=C(Nc1c(C(=O)N2CCN(c3ccc(F)cc3)CC2)oc2ccccc12)c1c(F)cccc1F	none (no result: Giardia FBPA inh, SARS PLpro yeast, LmPK inhibitor, RE007 growth inh)
COCCNC(=S)Nc1ccc(N2CCOCC2)c(S(=O)(=O)Nc2ccc(Cl)cc2)c1	Tb PYK inh inconclusive (no result: Giardia FBPA inh, SARS PLpro yeast, LmPK inhibitor)
COc1ccccc1NS(=O)(=O)c1cc(N)ccc1N1CCCCC1	none
CC(C)(C)C1=CC(=O)C(=O)C(C(C)(C)C)=C1	Giardia FBPA inh 7.06µM, LmPK inhibitor 14.1µM, Tb PYK inh 8.91µM
CCCCOc1ccc(CNC(=O)CN2CCSc3ccccc32)cc1	none (no result: Giardia FBPA inh, SARS PLpro yeast, LmPK inhibitor, RE007 growth inh)
Nc1ccc(N2CCCCCC2)cc1	Giardia FBPA inh 11.2µM, LmPK inhibitor inconclusive (no result: Tb PYK inh, RE007 growth inh)
Cc1ccccc1C(=O)Nc1nnc(-c2ccc(F)cc2)o1	none
O=C(COc1ccccc1)Nc1nccs1	LmPK inhibitor 14.1µM
O=C(O)/C=C/C(=O)c1ccc2c(c1)CCc1ccccc1-2	Tb PYK inh 35.5µM, RE007 growth inh inconclusive (no result: Giardia FBPA inh, LmPK inhibitor)
O=[N+]([O-])c1cccc(/C=N/n2c(-c3cccnc3)n[nH]c2=S)c1	Tb PYK inh 2.24µM
COc1ccc(Br)cc1C1CC(=O)N2CN(C)CSC2=C1C#N (stereo unspecified)	Giardia FBPA inh inconclusive, Tb PYK inh inconclusive
O=C(c1ccc2c(c1)OCO2)c1cn(Cc2ccc(F)cc2)c2ccccc2c1=O	none (no result: Giardia FBPA inh, SARS PLpro yeast, LmPK inhibitor, RE007 growth inh)
COc1ccc(NC(=O)/C(Cl)=C(/Cl)S(=O)Cc2ccccc2)cn1 (stereo unspecified)	RE007 growth inh 44.7µM
CC(=O)Nc1ccc2c(c1)CCc1ccccc1-2	none
C/C(=N\NC(=O)c1ccc2c(c1)OCCO2)c1ccccc1	LmPK inhibitor 11.2µM, Tb PYK inh inconclusive
COc1ccc(N2C(=O)NC(=O)/C(=C/c3ccc([N+](=O)[O-])s3)C2=O)cc1	Giardia FBPA inh inconclusive, Tb PYK inh 12.6µM, RE007 growth inh inconclusive
COc1ccc(N=Nc2ccc(O)c3ncccc23)cc1	none
CCOC(=O)C1CCN(c2ccc(-c3cccs3)nn2)CC1	LmPK inhibitor 14.1µM, Tb PYK inh inconclusive, RE007 growth inh inconclusive
O=C(Nc1nc(-c2ccc(Cl)cc2Cl)cs1)C1CCCO1 (stereo unspecified)	RE007 growth inh 15.8µM
Cc1ccccc1N=Nc1ccc(O)c2ncccc12	SARS PLpro yeast 3.55µM
COc1ccc(Br)cc1C1CC(=O)N2CN(Cc3ccccc3)CSC2=C1C#N (stereo unspecified)	Giardia FBPA inh inconclusive, Tb PYK inh inconclusive
CCn1cc(C(=O)O)c(=O)c2cnc(N3CCN(C(=S)NC(=O)c4ccc(Br)cc4)CC3)nc21	LmPK inhibitor inconclusive
Cc1ccsc1/C=N\NC(=O)c1n[nH]c2c1CCC2	LmPK inhibitor 10µM
CCc1ccc(OCC(=O)Nc2ncn[nH]2)c(Br)c1	none (no result: Giardia FBPA inh, SARS PLpro yeast, LmPK inhibitor, RE007 growth inh)
CCN(Cc1ccccc1)C(=S)NC(=O)c1ccccc1Br	none
O=[N+]([O-])c1ccc(O)c2ncccc12	Giardia FBPA inh 19.9µM
